Measured values published in PubChem BioAssay (NCATS).
Results filed as inconclusive are left out. Activity calls are given as the source filed them. Unless noted, calls come from the whole dose curve.

Legend:
[1] = P-glycoprotein substrates identified in KB-8-5-11 adenocarcinoma cell line, qHTS therapeutic library screen (AID 1346987; active = well fitted curve in the direction sought with a large enough effect; an effect the other way counts as inactive or inconclusive; note: nearly all actives have a fitted effect of over 65% in size)
Outline: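 P-gp-mediated resistance screen: KB-8-5-11 cells treated 72 h with compounds in dose-response. CellTiter-Glo viability.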

[2] = Natriuretic polypeptide receptor (hNpr1) antagonism - Pilot counterscreen GloSensor control cell line (AID 1347045); note: series mostly up to about 38 µM
Outline: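 This counterscreen uses HEK293 cells expressing the GIP/pGS-40F cGMP biosensor. Compound-treated cells are challenged with 50 uM sodium nitroprusside, and the luciferase signal is compared before and after stimulation.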

[3] = target: Atrial natriuretic peptide receptor 1 (Homo sapiens) (UniProt P16066); assay: Natriuretic polypeptide receptor (hNpr1) antagonism - Pilot screen (AID 1347049);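 note: agonist-evoked cGMP luminescence read 20 min after hNppA addition; series mostly up to about 58 µM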
Atrial natriuretic peptide receptor 1 (Homo sapiens), sequence (P16066 whole entry, looked up): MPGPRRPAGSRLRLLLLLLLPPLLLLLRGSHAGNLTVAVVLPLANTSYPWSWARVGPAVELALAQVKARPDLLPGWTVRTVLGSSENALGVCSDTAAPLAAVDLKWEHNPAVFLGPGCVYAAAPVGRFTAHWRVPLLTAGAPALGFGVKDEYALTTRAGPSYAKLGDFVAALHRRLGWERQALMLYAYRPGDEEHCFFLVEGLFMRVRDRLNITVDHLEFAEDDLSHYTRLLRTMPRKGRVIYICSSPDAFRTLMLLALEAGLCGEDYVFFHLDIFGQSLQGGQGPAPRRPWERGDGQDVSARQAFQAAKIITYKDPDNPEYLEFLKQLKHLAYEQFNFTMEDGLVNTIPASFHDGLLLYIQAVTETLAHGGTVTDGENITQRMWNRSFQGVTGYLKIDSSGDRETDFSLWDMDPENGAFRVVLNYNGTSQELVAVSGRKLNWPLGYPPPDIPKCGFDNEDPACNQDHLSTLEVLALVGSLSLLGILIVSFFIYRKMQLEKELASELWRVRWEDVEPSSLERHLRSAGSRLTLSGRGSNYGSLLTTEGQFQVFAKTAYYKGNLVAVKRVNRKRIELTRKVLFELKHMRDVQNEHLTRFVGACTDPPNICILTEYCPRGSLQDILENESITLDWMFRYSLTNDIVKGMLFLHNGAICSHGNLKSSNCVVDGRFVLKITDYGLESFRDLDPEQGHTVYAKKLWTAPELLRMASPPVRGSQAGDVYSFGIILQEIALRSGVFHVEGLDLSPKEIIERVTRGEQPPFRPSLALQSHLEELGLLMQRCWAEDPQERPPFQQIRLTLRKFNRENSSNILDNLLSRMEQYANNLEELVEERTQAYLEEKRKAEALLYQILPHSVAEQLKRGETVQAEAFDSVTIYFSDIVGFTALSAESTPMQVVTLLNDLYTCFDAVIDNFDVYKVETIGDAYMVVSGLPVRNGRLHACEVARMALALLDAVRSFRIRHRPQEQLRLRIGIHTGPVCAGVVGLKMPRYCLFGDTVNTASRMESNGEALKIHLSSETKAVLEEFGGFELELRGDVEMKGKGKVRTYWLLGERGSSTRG
Outline: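 HEK293 cells co-expressing hNpr1 and the GloSensor pGS-40F cGMP luciferase sensor were preloaded with 2% GloSensor reagent for 2 h. Compounds were added for 30 min at room temperature, then cells were stimulated with 0.1 nM hNppA for 20 min before luminescence readout.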

[4] = target: Atrial natriuretic peptide receptor 2 (Homo sapiens) (UniProt P20594); assay: Natriuretic polypeptide receptor (hNpr2) antagonism - Pilot subtype selectivity assay (AID 1347050)
Atrial natriuretic peptide receptor 2 (Homo sapiens), sequence (P20594 whole entry, looked up): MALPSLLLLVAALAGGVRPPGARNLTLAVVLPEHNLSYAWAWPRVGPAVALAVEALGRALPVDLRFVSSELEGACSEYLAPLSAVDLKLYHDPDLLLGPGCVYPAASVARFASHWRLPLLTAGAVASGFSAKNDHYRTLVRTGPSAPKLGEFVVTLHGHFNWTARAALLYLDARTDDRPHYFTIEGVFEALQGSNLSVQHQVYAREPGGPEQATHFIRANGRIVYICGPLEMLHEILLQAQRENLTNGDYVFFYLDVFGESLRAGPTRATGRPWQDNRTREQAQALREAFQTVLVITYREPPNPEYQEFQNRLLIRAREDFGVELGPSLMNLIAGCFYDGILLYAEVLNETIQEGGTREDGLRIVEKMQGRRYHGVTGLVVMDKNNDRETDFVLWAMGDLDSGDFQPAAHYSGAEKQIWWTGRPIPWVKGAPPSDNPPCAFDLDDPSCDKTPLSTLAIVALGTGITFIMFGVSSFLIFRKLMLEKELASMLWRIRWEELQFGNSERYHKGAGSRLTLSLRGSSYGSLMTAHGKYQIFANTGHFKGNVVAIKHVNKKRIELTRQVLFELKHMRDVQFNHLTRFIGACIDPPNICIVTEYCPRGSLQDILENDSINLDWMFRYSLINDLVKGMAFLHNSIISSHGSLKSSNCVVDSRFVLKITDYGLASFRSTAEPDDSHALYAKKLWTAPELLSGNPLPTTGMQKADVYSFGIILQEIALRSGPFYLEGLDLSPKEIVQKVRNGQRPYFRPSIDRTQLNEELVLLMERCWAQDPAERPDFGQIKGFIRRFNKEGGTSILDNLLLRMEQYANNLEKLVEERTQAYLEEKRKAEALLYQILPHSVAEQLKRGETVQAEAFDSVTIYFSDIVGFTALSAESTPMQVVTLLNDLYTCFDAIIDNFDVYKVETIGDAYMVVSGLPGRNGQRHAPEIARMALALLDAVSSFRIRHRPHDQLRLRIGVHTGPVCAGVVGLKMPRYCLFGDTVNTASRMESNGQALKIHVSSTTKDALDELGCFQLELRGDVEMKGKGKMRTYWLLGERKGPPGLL
Outline: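 cGMP-sensor HEK293/hNpr2 cells; 2% GloSensor reagent 2 h RT; compounds 30 min; baseline luminescence read; 1 nM hNppC agonist 20 min RT; final luminescence read by CCD camera. Antagonism = reduced post-agonist signal.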

[5] = target: Parathyroid hormone/parathyroid hormone-related peptide receptor (Homo sapiens) (UniProt Q03431); assay: qHTS for PTHR1 Agonists: Optimization Screen against the NCGC LOPAC library (AID 1347079; active = well fitted curve in the direction sought with a large enough effect; an effect the other way counts as inactive or inconclusive;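 note: GloSensor cAMP luminescence in HEK-293 GP2 cells expressing human PTHR1 with IBMX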)
Parathyroid hormone/parathyroid hormone-related peptide receptor (Homo sapiens), sequence (Q03431 whole entry, looked up): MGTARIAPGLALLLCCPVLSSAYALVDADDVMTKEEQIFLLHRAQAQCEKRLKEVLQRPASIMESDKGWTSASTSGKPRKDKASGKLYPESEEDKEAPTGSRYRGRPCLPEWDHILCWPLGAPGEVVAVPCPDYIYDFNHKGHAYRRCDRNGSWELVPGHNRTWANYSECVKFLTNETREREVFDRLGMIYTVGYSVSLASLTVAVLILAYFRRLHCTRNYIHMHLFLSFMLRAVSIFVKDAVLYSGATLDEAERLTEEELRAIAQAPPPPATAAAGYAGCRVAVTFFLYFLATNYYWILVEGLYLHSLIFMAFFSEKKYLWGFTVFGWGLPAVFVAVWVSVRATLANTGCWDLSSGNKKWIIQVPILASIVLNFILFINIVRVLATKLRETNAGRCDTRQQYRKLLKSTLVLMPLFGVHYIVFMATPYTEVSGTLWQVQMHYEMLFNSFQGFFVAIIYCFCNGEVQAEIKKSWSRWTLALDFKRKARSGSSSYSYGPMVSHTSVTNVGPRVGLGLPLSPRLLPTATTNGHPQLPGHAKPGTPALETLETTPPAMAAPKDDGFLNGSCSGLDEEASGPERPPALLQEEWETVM
Outline: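 Compounds were tested across a qHTS titration. PTHR1-expressing GP2 cells report cAMP rises via GloSensor luminescence after 1 hr compound exposure at 37C with IBMX present.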

[6] = qHTS for Inhibitors of the Functional Ribonucleoprotein Complex (vRNP) of Lassa (LASV) Arenavirus: LASV Primary Screen - GLuc reporter signal (AID 1347082; calls by dose curve; tested in HEK293 reporter line; note: series mostly up to about 57 µM; nearly all actives have a fitted effect of over 60% in size)
[7] = qHTS for Inhibitors of the Functional Ribonucleoprotein Complex (vRNP) of Lassa (LASV) Arenavirus: Viability assay - alamar blue signal for LASV Primary Screen (AID 1347083; calls by dose curve; tested in HEK293 reporter line; note: series mostly up to about 57 µM; nearly all actives have a fitted effect of over 80% in size)
[8] = qHTS for Inhibitors of the Functional Ribonucleoprotein Complex (vRNP) of Lymphocytic Choriomeningitis Arenaviruses (LCMV): Viability assay - alamar blue signal for LCMV Primary Screen (AID 1347085; calls by dose curve; tested in HEK293 reporter line; note: series mostly up to about 57 µM; nearly all actives have a fitted effect of over 80% in size)
[9] = target: Nucleoprotein (Lymphocytic choriomeningitis virus (strain Armstrong)) (UniProt P09992); assay: qHTS for Inhibitors of the Functional Ribonucleoprotein Complex (vRNP) of Lymphocytic Choriomeningitis Arenaviruses (LCMV): LCMV Primary Screen - GLuc reporter signal (AID 1347086); note: series mostly up to about 57 µM; nearly all actives have a fitted effect of over 70% in size
Nucleoprotein (Lymphocytic choriomeningitis virus (strain Armstrong)), sequence (P09992 whole entry, looked up): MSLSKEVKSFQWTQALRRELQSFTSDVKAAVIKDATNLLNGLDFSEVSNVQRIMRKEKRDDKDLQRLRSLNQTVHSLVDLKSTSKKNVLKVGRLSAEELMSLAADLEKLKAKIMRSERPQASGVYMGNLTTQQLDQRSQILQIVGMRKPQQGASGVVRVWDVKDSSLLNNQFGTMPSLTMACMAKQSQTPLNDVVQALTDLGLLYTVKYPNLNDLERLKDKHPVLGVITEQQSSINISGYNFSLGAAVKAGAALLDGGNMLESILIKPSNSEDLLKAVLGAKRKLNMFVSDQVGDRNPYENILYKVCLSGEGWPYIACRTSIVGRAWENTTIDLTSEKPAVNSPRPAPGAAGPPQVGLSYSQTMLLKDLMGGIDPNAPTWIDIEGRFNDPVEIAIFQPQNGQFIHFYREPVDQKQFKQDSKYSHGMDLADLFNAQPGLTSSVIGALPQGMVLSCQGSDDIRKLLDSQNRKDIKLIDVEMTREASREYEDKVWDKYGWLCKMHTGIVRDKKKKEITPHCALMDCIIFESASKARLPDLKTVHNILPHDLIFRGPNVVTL

[10] = NS1 protein of Zika virus - qHTS assay to identify small molecule inhibitors in human HEK 293 cells (AID 1347053; active = well fitted curve in the direction sought with a large enough effect; an effect the other way counts as inactive or inconclusive; note: series mostly up to about 46 µM; nearly all actives have a fitted effect of over 55% in size)
Outline: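 HEK 293 cells pretreated with compound for 1 h, then infected with ZIKV MR766 (MOI 0.5) for 24 h at 37 C. NS1 detected by TR-FRET with two anti-NS1 antibodies; normalized to uninfected (0%) and infected (100%) wells.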

[11] = target: T1, Tyrosine-protein phosphatase non-receptor type substrate 1 (Homo sapiens) + Leukocyte surface antigen CD47 (Homo sapiens) (UniProt P78324+Q08722); assay: CD47-SIRPalpha protein protein interaction - LANCE assay qHTS validation (AID 1347057; active = well fitted curve in the direction sought with a large enough effect in the signal ratio, with a control signal flat, not every such curve was filed as active; the % refers to the signal ratio; note: series mostly up to about 38 µM)
T1 sequence (P78324 whole entry, looked up): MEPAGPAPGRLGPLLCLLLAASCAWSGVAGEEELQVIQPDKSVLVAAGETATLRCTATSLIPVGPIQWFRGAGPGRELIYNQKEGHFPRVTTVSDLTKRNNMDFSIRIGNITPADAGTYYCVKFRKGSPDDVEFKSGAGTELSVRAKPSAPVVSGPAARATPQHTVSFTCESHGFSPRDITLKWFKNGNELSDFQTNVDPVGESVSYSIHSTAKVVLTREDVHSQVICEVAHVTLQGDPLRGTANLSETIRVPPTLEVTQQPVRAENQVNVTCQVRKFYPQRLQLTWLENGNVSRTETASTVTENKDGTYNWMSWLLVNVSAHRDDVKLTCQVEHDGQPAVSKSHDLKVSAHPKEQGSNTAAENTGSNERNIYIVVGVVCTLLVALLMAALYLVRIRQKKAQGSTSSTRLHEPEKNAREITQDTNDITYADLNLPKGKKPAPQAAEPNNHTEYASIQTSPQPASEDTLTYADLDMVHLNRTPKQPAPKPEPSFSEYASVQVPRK
T1 sequence (Q08722 whole entry, looked up): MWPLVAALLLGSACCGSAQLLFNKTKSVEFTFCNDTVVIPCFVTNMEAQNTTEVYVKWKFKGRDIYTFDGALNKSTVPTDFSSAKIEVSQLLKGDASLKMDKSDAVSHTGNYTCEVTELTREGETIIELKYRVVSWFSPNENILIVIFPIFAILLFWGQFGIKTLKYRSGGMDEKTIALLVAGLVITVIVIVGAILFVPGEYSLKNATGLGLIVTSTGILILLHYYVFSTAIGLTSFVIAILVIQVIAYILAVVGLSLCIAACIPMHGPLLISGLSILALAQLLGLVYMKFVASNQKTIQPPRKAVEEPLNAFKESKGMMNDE
Outline: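 First, His-tagged CD47 and Eu-labelled anti-His antibody met the compound for 30 min; next, site-specifically biotinylated SIRPalpha was added for 30 min; finally streptavidin-APC was added before reading the TR-FRET ratio.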

[12] = target: T1, Tyrosine-protein phosphatase non-receptor type substrate 1 (Homo sapiens) + Leukocyte surface antigen CD47 (Homo sapiens); assay: CD47-SIRPalpha protein protein interaction - HTRF assay qHTS validation (AID 1347058; active = well fitted curve in the direction sought with a large enough effect in the signal ratio, not every such curve was filed as active; the % refers to the signal ratio; note: series mostly up to about 38 µM)
Outline: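 TR-FRET read (Ch1/Ch2 ratio) of soluble extracellular CD47 and Avi-biotinylated SIRPalpha domains in PBS pH 7.4 with 0.05% IGEPAL; 7-point compound titration. Sequential 30 min room-temperature steps; non-biotinylated SIRPalpha as control inhibitor.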

[13] = target: T1, Tyrosine-protein phosphatase non-receptor type substrate 1 (Homo sapiens) + Leukocyte surface antigen CD47 (Homo sapiens); assay: CD47-SIRPalpha protein protein interaction - Alpha assay qHTS validation (AID 1347059; active = well fitted curve in the direction sought with a large enough effect; an effect the other way counts as inactive or inconclusive;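 note: bead proximity luminescence from CD47 binding SIRPalpha after compound preincubation with SIRPalpha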)
Outline: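 Soluble extracellular domains: Avi-tag biotinylated SIRPalpha (25 nM) preincubated 30 min RT with compound, then 6His-CD47 (12.5 nM) 30 min; Ni-NTA acceptor and streptavidin donor beads (10 ug/mL) 30 min, AlphaScreen read. PBS pH 7.4, 0.05% IGEPAL.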

Measured: Potency

C[C@@H]1[C@@H]2Cc3ccc(O)cc3[C@@]1(C)CCN2CC1CC1
not listed: [10] | [11] | [12] | [13]
inactive: all other assays above

NCCCP(=O)(O)O
not listed: [1]
inactive: all other assays above

CCCN1CC[C@@H]2c3cc(O)ccc3CC[C@@H]21
not listed: [1]
inactive: all other assays above

CC(Cc1ccc(OCC(=O)O)cc1)NCC(O)c1cccc(Cl)c1 (stereo not given)
not listed: [1]
inactive: all other assays above

CCOC(=O)c1ncn2c1[C@@H]1CCCN1C(=O)c1cc(OC)ccc1-2
not listed: [1]
inactive: all other assays above

COC1CC(OC2CCC3(C)C(=CCC4C3CCC3(C)C(C(C)OC5OC(COC6OC(CO)C(O)C(O)C6O)C(O)C(O)C5O)CCC43O)C2)OC(C)C1OC1OC(C)C(O)C(OC)C1O (stereo not given)
inactive: [1] inactive [at 9.29 µM]

CCNC(=O)[C@H]1O[C@@H](n2cnc3c(N)ncnc32)[C@H](O)[C@@H]1O
not listed: [1]
inactive: all other assays above
